For test [1], the target named is Tyrosine-protein kinase SYK (Homo sapiens) (UniProt P43405). The conditions noted are these: at 10 µM.
In test [2] the target is T1, Mitogen-activated protein kinase kinase kinase 7 (Homo sapiens) (UniProt O43318).
T1 sequence (whole entry): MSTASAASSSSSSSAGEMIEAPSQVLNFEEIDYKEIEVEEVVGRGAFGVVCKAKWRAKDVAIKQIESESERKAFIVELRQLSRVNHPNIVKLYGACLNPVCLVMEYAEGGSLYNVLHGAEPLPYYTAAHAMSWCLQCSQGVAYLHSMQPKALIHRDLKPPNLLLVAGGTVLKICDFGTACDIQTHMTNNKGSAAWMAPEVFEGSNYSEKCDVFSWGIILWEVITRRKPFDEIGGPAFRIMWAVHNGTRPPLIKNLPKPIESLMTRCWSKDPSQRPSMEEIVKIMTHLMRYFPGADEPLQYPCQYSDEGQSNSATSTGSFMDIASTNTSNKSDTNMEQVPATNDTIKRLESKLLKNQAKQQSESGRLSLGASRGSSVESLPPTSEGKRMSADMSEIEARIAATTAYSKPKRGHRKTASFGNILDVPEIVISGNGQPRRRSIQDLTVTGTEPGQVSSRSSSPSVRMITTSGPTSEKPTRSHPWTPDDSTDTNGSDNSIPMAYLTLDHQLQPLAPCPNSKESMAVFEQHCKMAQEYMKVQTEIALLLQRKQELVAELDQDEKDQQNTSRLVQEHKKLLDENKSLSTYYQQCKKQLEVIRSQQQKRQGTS
As to conditions: at 1 µM.

Test [3] deals with T1, Mitogen-activated protein kinase kinase kinase 7 (Homo sapiens). The conditions noted are these: at 10 µM.
Test [4] deals with T2, Serine/threonine-protein kinase TAO1 (Homo sapiens) (UniProt Q7L7X3).
T2 sequence (whole entry): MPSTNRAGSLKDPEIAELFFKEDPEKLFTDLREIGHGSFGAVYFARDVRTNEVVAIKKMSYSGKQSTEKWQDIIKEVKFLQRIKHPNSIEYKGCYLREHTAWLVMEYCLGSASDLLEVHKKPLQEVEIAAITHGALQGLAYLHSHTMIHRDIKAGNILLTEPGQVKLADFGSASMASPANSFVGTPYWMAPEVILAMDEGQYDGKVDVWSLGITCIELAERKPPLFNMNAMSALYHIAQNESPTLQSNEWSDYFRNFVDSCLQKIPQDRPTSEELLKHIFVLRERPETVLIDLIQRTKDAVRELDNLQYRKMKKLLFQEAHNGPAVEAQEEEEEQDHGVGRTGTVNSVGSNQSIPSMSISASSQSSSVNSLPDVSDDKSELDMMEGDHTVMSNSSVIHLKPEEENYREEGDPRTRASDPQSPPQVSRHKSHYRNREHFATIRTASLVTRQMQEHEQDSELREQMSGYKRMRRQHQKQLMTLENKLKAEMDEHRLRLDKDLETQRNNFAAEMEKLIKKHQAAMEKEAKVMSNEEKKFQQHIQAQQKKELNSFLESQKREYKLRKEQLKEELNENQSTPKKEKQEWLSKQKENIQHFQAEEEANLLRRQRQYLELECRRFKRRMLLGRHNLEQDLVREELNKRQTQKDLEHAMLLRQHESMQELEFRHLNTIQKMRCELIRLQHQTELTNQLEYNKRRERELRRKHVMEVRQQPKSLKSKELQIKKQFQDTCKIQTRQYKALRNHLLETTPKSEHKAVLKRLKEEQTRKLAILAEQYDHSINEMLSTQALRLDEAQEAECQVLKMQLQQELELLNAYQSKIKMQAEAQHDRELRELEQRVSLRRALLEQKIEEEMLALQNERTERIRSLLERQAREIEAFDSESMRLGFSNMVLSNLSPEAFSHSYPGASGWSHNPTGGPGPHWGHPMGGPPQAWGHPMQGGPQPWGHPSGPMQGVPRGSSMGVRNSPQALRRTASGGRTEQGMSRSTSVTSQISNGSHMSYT
The conditions noted are these: at 1 µM.

The target in test [5] is T2, Serine/threonine-protein kinase TAO1 (Homo sapiens). As to conditions: at 10 µM.
Test [6] addresses T3, Serine/threonine-protein kinase TAO2 (Homo sapiens) (UniProt Q9UL54).
T3 sequence (whole entry): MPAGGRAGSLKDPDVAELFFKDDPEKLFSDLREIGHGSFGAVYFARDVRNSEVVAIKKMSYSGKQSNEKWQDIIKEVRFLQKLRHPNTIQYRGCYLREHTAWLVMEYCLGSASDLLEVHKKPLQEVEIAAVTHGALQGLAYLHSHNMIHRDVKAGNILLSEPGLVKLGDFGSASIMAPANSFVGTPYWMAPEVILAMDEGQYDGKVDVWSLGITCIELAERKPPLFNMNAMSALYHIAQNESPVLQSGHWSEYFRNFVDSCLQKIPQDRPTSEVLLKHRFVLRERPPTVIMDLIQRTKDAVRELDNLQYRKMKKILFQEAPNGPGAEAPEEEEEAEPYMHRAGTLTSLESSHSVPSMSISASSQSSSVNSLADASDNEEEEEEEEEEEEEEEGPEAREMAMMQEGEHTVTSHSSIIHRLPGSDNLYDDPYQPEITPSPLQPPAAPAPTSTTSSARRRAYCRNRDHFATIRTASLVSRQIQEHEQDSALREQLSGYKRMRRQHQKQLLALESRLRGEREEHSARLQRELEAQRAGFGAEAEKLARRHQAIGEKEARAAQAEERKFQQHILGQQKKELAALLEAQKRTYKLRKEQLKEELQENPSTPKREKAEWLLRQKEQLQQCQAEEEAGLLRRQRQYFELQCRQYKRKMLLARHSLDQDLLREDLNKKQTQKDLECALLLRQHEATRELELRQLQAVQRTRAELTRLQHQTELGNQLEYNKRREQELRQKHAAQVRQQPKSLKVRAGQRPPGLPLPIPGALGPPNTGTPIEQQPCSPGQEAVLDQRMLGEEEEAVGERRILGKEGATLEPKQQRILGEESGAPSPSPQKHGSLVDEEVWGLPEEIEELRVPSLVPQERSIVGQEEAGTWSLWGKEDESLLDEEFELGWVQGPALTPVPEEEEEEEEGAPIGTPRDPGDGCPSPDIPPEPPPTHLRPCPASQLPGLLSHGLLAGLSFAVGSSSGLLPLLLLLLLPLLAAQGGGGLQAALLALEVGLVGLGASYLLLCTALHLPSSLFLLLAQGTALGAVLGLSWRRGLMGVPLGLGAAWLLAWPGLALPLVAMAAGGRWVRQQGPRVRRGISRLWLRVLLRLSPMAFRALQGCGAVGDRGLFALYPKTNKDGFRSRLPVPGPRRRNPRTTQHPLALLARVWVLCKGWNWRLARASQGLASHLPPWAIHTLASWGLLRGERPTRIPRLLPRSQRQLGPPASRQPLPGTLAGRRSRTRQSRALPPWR
The conditions noted are these: at 1 µM.

Test [7] addresses T3, Serine/threonine-protein kinase TAO2 (Homo sapiens). The conditions noted are these: at 10 µM.
Test [8] concerns the target T4, Serine/threonine-protein kinase TAO3 (Homo sapiens) (UniProt Q9H2K8).
T4 sequence (whole entry): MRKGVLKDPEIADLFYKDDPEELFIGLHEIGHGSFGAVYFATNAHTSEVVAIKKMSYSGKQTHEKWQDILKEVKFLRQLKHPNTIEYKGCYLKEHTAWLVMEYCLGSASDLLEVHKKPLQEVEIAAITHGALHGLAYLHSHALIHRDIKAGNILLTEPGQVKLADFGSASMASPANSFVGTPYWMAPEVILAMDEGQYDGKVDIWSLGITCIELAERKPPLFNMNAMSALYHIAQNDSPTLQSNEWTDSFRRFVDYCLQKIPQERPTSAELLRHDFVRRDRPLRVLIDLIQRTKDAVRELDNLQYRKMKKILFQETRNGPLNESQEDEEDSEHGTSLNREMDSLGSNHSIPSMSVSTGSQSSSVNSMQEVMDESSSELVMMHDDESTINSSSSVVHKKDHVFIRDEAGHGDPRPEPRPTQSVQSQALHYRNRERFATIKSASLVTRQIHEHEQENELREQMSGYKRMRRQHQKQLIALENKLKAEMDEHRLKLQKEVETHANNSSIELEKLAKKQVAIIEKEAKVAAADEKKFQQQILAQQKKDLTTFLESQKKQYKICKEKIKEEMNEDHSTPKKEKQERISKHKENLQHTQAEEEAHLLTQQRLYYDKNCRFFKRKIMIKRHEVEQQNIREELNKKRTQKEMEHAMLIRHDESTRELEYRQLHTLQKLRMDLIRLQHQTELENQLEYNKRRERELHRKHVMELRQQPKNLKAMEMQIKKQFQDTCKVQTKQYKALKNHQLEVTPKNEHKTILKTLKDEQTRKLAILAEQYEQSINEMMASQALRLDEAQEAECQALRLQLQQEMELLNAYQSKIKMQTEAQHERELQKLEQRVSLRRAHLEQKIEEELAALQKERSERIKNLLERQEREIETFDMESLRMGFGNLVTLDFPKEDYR
As to conditions: at 1 µM.

Test [9] deals with T4, Serine/threonine-protein kinase TAO3 (Homo sapiens). As to conditions: at 10 µM.
Test [10] concerns the target T5, Serine/threonine-protein kinase TBK1 (Homo sapiens) (UniProt Q9UHD2).
T5 sequence (whole entry): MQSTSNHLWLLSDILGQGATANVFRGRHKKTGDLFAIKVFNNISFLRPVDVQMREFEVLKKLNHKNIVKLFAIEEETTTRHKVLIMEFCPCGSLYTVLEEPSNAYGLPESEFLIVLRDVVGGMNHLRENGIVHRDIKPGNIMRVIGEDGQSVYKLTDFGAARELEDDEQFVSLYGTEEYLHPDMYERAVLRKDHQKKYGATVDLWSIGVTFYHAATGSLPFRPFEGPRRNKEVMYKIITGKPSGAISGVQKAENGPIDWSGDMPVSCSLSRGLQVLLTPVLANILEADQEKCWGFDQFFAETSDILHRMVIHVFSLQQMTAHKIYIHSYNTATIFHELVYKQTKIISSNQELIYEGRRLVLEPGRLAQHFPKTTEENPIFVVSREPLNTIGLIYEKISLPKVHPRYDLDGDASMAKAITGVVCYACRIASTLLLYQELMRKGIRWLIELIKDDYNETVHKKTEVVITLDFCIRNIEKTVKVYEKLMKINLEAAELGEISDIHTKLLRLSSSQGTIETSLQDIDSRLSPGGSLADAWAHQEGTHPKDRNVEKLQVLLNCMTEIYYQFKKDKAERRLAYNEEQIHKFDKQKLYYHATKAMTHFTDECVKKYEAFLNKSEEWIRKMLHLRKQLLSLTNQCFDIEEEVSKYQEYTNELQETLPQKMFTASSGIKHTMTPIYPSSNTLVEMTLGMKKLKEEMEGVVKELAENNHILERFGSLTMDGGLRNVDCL
As to conditions: at 1 µM.

In test [11] the target is T5, Serine/threonine-protein kinase TBK1 (Homo sapiens). As to conditions: at 10 µM.
The target of test [12] is T6, TGF-beta receptor type-1 (Homo sapiens) (UniProt P36897).
T6 sequence (whole entry): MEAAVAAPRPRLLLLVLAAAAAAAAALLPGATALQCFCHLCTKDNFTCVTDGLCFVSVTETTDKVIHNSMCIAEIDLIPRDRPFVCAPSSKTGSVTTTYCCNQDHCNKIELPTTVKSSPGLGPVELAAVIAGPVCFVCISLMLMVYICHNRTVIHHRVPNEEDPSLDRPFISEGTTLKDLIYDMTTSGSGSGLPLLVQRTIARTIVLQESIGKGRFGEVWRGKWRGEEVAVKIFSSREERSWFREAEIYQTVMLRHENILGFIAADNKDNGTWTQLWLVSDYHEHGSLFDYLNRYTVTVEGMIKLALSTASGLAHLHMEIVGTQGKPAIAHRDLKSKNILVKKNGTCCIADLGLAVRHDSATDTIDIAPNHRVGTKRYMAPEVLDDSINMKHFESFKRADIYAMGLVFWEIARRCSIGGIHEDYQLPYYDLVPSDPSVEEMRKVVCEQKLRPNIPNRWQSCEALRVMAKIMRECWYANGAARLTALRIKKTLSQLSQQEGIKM
As to conditions: at 1 µM.

The target in test [13] is T6, TGF-beta receptor type-1 (Homo sapiens). As to conditions: at 10 µM.
Test [14] deals with Insulin receptor (Homo sapiens) (UniProt P06213). The conditions noted are these: at 1 µM.
Chain of Insulin receptor (Homo sapiens) (P06213 28-758 limits assumed): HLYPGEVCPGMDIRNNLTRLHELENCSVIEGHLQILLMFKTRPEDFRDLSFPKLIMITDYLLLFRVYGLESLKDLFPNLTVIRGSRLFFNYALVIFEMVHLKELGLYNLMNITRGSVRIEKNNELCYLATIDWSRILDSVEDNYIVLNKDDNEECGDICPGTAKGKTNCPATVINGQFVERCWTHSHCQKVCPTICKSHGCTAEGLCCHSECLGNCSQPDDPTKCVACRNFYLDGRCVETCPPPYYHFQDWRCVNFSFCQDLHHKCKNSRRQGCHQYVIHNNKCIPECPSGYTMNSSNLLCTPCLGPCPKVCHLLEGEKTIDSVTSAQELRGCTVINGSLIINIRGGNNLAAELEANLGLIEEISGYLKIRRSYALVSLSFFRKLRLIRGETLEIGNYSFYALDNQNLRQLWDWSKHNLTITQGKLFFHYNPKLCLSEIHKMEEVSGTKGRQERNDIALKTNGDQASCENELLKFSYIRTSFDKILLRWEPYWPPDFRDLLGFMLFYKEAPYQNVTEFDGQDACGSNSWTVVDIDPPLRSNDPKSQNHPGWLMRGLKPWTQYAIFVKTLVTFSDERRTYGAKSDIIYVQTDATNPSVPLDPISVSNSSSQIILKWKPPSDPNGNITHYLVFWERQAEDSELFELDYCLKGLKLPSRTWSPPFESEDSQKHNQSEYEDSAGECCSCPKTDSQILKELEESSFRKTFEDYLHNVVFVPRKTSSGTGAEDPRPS
Chain of Insulin receptor (Homo sapiens) (P06213 763-1382 limits assumed): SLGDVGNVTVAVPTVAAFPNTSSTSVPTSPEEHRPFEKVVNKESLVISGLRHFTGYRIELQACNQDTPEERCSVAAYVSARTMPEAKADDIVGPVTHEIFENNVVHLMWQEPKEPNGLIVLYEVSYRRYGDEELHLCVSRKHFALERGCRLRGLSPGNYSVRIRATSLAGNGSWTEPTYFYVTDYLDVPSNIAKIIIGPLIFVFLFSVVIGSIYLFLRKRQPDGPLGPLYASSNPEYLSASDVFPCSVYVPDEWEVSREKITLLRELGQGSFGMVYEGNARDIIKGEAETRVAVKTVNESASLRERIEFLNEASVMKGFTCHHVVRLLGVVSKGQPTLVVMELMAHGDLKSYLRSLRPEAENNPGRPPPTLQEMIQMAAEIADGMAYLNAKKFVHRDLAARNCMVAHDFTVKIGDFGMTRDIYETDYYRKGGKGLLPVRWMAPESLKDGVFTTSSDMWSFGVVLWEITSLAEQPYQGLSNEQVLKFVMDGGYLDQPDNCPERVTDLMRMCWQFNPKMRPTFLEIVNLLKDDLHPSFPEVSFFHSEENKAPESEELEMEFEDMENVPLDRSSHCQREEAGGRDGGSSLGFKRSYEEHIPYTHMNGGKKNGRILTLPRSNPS

Turning to `N#CCCc1ccc2c(c1)-c1[nH]c3ccc([N+](=O)[O-])cc3c1CC(=O)N2`, the residual activity stood at 41% in test [1]; 57% in test [2]; 21% in test [3]; 58% in test [4]; 24% in test [5]; 64% in test [6]. Further, the residual activity was 52% in [7]; 56% in test [8]; 41% in [9]; 38% in [10]; 13% in [11]; 73% in [12]. Moreover, the residual activity came out at 28% in test [13] and 118% in [14].

For the origin of these results see ChEMBL document CHEMBL2218924, “A broad activity screen in support of a chemogenomic map for kinase signalling research and drug discovery” (Biochem J, 2013).
